Test results as given in the supplement of paper PMC6555819.

Columns and labels:
Experiment in all cases: PBM binding z-score (relative to random genomic background probes); higher = stronger binding; sequences stand for … in GC…GCGATTGACAGCGTAGAATGAAGG
[1] = tested on: RARb homodimer (NR concentration 270 nM)
Procedure, shortened: (§1)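 Binding buffer was PBS pH 7.4 with 2% milk, 0.02% Triton X-100, 1 mM DTT, 0.2 mg/mL BSA and 0.4 mg/ml salmon testes DNA. In it, ligand-free nuclear receptor dimers were incubated 1 h on custom Agilent 4×180K protein-binding microarrays carrying double-stranded probes. Antibodies against each partner (one per run) detected binding, and z-scores were calculated against random background probes after regression normalization of scanned fluorescence.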

[2] = tested on: RARg:RXRa (NR concentration 270 nM, RXRa partner concentration 90 nM)
Procedure, shortened: as §1

[3] = tested on: RARg homodimer (NR concentration 270 nM)
Procedure, shortened: as §1

[4] = tested on: RXRa DBDmut IVT, anti-RXR (DBD mutation: RXRa K156A/R161A, NR concentration 90 nM)
Procedure, shortened: as §1

[5] = tested on: RXRa homodimer (NR concentration 180 nM)
Procedure, shortened: as §1

[6] = tested on: THRa:RXRa (NR concentration 90 nM, RXRa partner concentration 90 nM)
Procedure, shortened: as §1

[7] = tested on: THRa homodimer (NR concentration 90 nM)
Procedure, shortened: as §1

[8] = tested on: VDR homodimer (NR concentration 270 nM)
Procedure, shortened: as §1

Sequence | PBM binding z-score [1] | PBM binding z-score [2] | PBM binding z-score [3] | PBM binding z-score [4] | PBM binding z-score [5] | PBM binding z-score [6] | PBM binding z-score [7] | PBM binding z-score [8]
GCTTACGGGTCAAAGGTTATCGCATGAATAGAAT | 3.45 | 7.02 | 5.01 | 2.6 | 9.64 | 3.98 | 0.155 | 1.59
ACTATTGGTTGACTTAGGGCAACCGATACGACGC | 0.788 | 0.838 | 0.894 | 0.419 | 0.479 | 1.66 | 0.213 | -0.0545
AGTCAAAGTTCAGGACGAGGTGACGTAAAGCACG | 3.64 | 5.69 | 5.15 | 3.18 | 3.53 | 3.93 | 1.83 | 2.66
CCTAGGTGGTCAAGGTCACACACGCTATAGGTAC | 4.16 | 4.81 | 4.61 | 1.79 | 4.66 | 4.09 | 4.01 | 3.06
ACTAGTTGGTCTGCTGAGGTCACACACAATTCGG | 3.79 | 3.33 | 2.94 | 1.37 | 3.45 | 4.32 | 5.25 | 3.1
AGAATGAGGTTAGACGTAGATCAGGGAAGAAAGT | 0.932 | 0.987 | 0.859 | 0.209 | 1.17 | 1.55 | 0.554 | 0.591
TAACCTAGGTCAGATCGGGCCAGTATACGCTATA | 2.52 | 3.36 | 3.68 | 0.17 | 1.94 | 4.19 | 0.384 | 0.367
AATACAGGGTCACTAGCCCAGAGTAGGTACGAAT | 2.95 | 4.82 | 4.62 | 2.61 | 5.17 | 3.22 | 1.13 | 2.21
GGAACGAGGGCAAAGTTGATAGCGTCTGTCGACG | 1.32 | 2.22 | 1.75 | 2.69 | 2.17 | 1.38 | -0.194 | 1.43
CCTTACGGGTCACGACGTTATAGCACGACGAGCG | 3.34 | 5.56 | 5.15 | 0.951 | 6.26 | 2.99 | 0.181 | 0.722
CGTCCAAGGTCAGCAGGTTAGTGAAAGCGACGTG | 4 | 5.37 | 6.05 | 2.64 | 4.17 | 3.57 | 2.06 | 1.76
AGTCAAAGTTCATCGAGGTAACGTAAGATATGCT | 4.15 | 5.57 | 6.25 | 4.45 | 4.87 | 3.97 | 1.19 | 5.6
TTACCAAGGTGAGCTGAGGTCGTTCATCCAACTC | 1.81 | 1.4 | 0.963 | 0.409 | 1.3 | 4.63 | 2.3 | 2.41
CTCGAAAGGTCGTGCTCAGGTGTGTATACCAAAC | 2.72 | 4.45 | 3.62 | 2.5 | 4.71 | 3 | 0.4 | 0.893
CCTAGTTGGTCAGGAGGTCTCACACCGGATATGA | 1.11 | 0.617 | 0.718 | -0.451 | 0.298 | 0.191 | 0.505 | 0.261
TCTTGTAGATCAAGCAAGTTAAGAAAGCCTGAGT | -0.703 | -0.21 | -0.386 | 0.582 | -0.066 | 0.341 | -0.759 | -0.186
GCTATGAGTTGAAAGGGCAACCGAATGATTCTCG | 2.14 | 2.06 | 1.7 | 1.93 | 2.78 | 1.17 | -0.184 | 0.754
GGAACGAGGGCAAACTTGATAGCATCTGTCGACG | 1.03 | 1.52 | 1.62 | 3.1 | 1.17 | 1.09 | -0.309 | 1.61
GCTTGTAGATCAAGGTTAAGAATGACTAAGCTAA | 0.438 | 0.397 | 0.413 | 0.0922 | 0.859 | 1.08 | -0.00442 | -0.161

Sequence | PBM binding z-score [1] | PBM binding z-score [2] | PBM binding z-score [3] | PBM binding z-score [4] | PBM binding z-score [5] | PBM binding z-score [6] | PBM binding z-score [7] | PBM binding z-score [8]
CCTATTAGTTGCCCATAAGGGCAACCGAAGCTCG | 1.75 | 0.539 | 0.688 | 0.215 | 0.507 | 1.65 | 1.67 | 0.922
TCTTGTAGATCAATATAGGTTAAGAAAGTGCGCT | 0.819 | 0.579 | 0.586 | 1.31 | 0.962 | 1.03 | -0.0282 | 0.0852
TCTTGTAGATCAAGCAGATTAAGAAAGCCTGAGT | -0.625 | -0.157 | -0.298 | 0.446 | 0.2 | -0.439 | -0.521 | -0.466
ATCTCTAGGTAAAAGTTCTGTGAATCCCGAGGAT | -0.265 | 0.293 | 0.308 | -0.0693 | 0.153 | 0.234 | 0.364 | 0.467
TCTTGTAGATCAAGCGGGTTAAGAAAGCCTGAGT | 0.106 | -0.294 | -0.546 | 0.628 | 0.204 | 0.221 | -0.488 | -0.0254
CATACAGGGTCAGCTAAGCCAGAGTAGGGACGGC | 2.87 | 4.23 | 4.37 | 1.77 | 4.2 | 3 | 0.863 | 1.04
AGAATGAGGATACCAAAGATCAGGGAAACGCTTG | -0.727 | 0.287 | 0.437 | -0.419 | 0.36 | 1.5 | 0.171 | -0.61
AGTCAAAGTTCATCTAGGTGACGTAAGATATGCT | 3.92 | 5.42 | 5.9 | 4.62 | 4.44 | 3.16 | 0.193 | 4.86
CCTGCTAGGTCAATGGTCAGCTAGAGCAGCTCGC | 2.68 | 3.14 | 3.81 | 1.45 | 2.19 | 2.33 | 0.515 | -0.262
ACTATTAGTTGAATTAGGGCAACCGATACGACGC | 0.778 | 0.551 | 0.997 | 0.675 | 0.283 | 1.54 | 0.513 | 0.497
TATGCTAGGTCAGTTGGTCAGCTAACGAGCTGCC | 2.5 | 2.62 | 3.34 | -0.0461 | 1.06 | 1.3 | 0.034 | -0.256
AGAAGGAGGGCACGCTGAGTTGATAGCAGAGTAG | 1.4 | 1.94 | 2.17 | 0.783 | 1.2 | 1.13 | -0.112 | 1.04
CCTTACGGGTCACTGACAGGTTATAGCATTTGGA | 3.39 | 6.19 | 4.95 | 1.95 | 5.59 | 2.98 | 0.283 | 1.03
TCGAGTATGTTACCAATGGGGCATTCAGCTTTCT | -0.135 | -0.111 | -0.492 | 0.904 | -0.0794 | -0.318 | -0.731 | -0.375
TAGCCTAGGTCAGATCCGGCCAGTATACGCTATA | 2.26 | 2.41 | 3.5 | -0.288 | 1.41 | 3.4 | 0.0339 | -0.271
TCTTGTAGATCAGCAGGTGAAGAAAGCTGGCCAA | -0.153 | -0.237 | -0.356 | 0.475 | 0.184 | 0.0556 | -0.332 | -0.766
AAAGACAGGTGAGTGAAGGTAACTCAGCTGGACG | 0.159 | 0.293 | 0.488 | -0.545 | 0.374 | 1.86 | -0.204 | -0.128
ATATGTAGGTTACATCCGGGTCATGCAGGCTATG | 2.93 | 3.76 | 2.25 | 0.707 | 3.4 | 4 | 2.29 | 1.76
CGTCCAAGGTCAATGCTAGGTTAGTGAAAGCATT | 2.54 | 6.12 | 6.16 | 3.86 | 4.75 | 3.91 | 2.27 | 2.58

Sequence | PBM binding z-score [1] | PBM binding z-score [2] | PBM binding z-score [3] | PBM binding z-score [4] | PBM binding z-score [5] | PBM binding z-score [6] | PBM binding z-score [7] | PBM binding z-score [8]
TAGCCTAGGTCATTGAGGGGCCAGTATAGAAAGC | 2.97 | 5.82 | 4.34 | 1.59 | 2.82 | 3.05 | 0.714 | 1.16
CCTAGCAGTCCAGGGTCACTCAAGCATTTCGCTT | 2.5 | 2.77 | 2.03 | 1.07 | 3.27 | 2.95 | 1.64 | 1.7
ATCTCAAGGTAAAGATAGTTCAGTGAATGCAAAT | 0.976 | 1.03 | 1.11 | 0.292 | 0.564 | 1.53 | 0.311 | 0.351
CCTCCGAGGACAACAGGAGGTCAGAGCTGCCAGA | 3.75 | 3.41 | 3.21 | 0.726 | 2.02 | 3.58 | 2.36 | 1.61
AGAACGCGGGCACGCTGAGTTGATAGCAGAGTAG | -0.459 | 0.0245 | 0.351 | -0.368 | 0.141 | -0.476 | -1.01 | 0.0842
ACAGACAGGTGAGTGAAGGTACCTCAGCTGGACG | -0.44 | -0.0299 | 0.22 | -0.86 | -0.0741 | 0.291 | -0.575 | -0.908
TCATATGGGTAAAGGTGAAAGTCGAACGATATGA | 1.36 | 1.41 | 0.964 | 0.352 | 2.08 | 1.24 | -0.573 | -0.341
CCTGCTAGGTCATGGTCAGCTAATCTACAGTATG | 3.24 | 4.01 | 4.52 | 1.9 | 2.92 | 3.06 | 1.39 | 0.473
CGAACTAGGTCATACAGGACAGTGAATACATTGA | 2.68 | 3.77 | 4.03 | 2.32 | 2.68 | 2.83 | 1.2 | 1.57
CCGACTGGGGCAAGGTTACCATCACGCACAGCCA | 1.61 | 1.08 | 1.33 | -0.402 | 1.18 | 1.22 | 0.274 | -0.0347
ACTATCAGTTGACTTAGGGCAACCGATACGACGC | 0.986 | 0.641 | 1.1 | 0.226 | 0.399 | 1.46 | 0.315 | 0.169
ATCTCTAGGTACAAGTTCAGTGAATCCCGAGGAT | 1.52 | 0.997 | 1.14 | 1.93 | 0.729 | 0.819 | 0.457 | 2.83
TCGAGTATGTTAGTCGGGGCATTCAGCCAACATA | -0.183 | -0.172 | -0.574 | 0.723 | -0.06 | 0.102 | -0.431 | 0.226
CCTTACGGGTCAAGGTTACAGCACGGGTGGTACG | 3.8 | 5.07 | 4.96 | 0.498 | 5.42 | 3.38 | 1.09 | 1.19
CGTCCAAGGTCAATGCTAGGTCAGTTAAAGCATT | 5.03 | 7.56 | 6.8 | 3.49 | 5.03 | 4.67 | 2.9 | 3.2
AGAATGAGGTTATACGTAGCTCAGGGAAGAAAGT | 0.301 | 1.29 | 0.944 | 1.7 | 1.86 | 1.81 | 0.226 | 0.643
CCTGCTACGTCAATGGTCAGCTAAAGCAGCTCGC | 0.4 | -0.424 | -0.342 | 0.29 | -0.492 | -0.534 | -0.374 | -0.434
CTACCAAGGTGAACACGGTCGTTGATTACTATTC | 1.24 | 0.852 | 0.843 | 0.773 | 0.777 | 2.07 | 0.961 | 0.015
GTACCAAGGTGAACAGGTCGTTGATGAGTAGGCG | 1.76 | 1.95 | 1.02 | -0.221 | 1.67 | 2.22 | 0.534 | 0.0817
